# Test results taken from PubChem BioAssay AID1345083 (National Center for Advancing Translational Sciences (NCATS), 2018).
# The campaign covered roughly 94,000 compounds. About 6,200 (6.6%) were called active. Not shown: some 31% with an inconclusive outcome. The call rests on the fitted dose curve; in most records, active means well fitted inhibition curve with a large enough effect; inconclusive means small, poorly fitted or top-dose-only effect; inactive means flat fitted curve, though single readings scatter. This excerpt belongs to a sample that is enriched for actives.
# Assay: Cytotoxic Profiling in HEK 293 Cell Line of Diverse Libraries Using Quantitative High-Throughput Screening; further: nearly all actives have a fitted effect of over 60% in size
# Details: HEK 293 viability, ATP luminescence (CellTiter-Glo), 48-72 h; series mostly up to 115 µM; activity change, negative = cytotoxicity: at the top concentration
# Outline: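 qHTS cytotoxicity; HEK 293, 250 cells/well; compound pinned; 48 or 72 hr, 37 degree Celsius, 5% CO2, 95% humidity; CellTiter-Glo, 10 min RT; luminescence (ATP).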
# On the % scale 0 is the no-effect control and ±100 the full control effect; potency means the concentration at half of the fitted maximal effect.
Structure (SMILES),"activity change, negative = cytotoxicity",Potency,outcome
COc1ccccc1C(=O)N1CCCN(c2ccc3nnc(C)n3n2)CC1,-1.49% (inactive),–,–
Cc1ccc(CS(=O)(=O)N2CCC(C3CCNC3)CC2)cc1C (centres undefined),–,89.1 µM (active),–
O=C(NCCc1ccccc1)c1nc2sccn2c1-c1ccccc1,-15.6% (inactive),–,–
CC(=O)N1CCCC2(C1)CN(C)c1ccc(C(=O)NC3CC3)cc12 (centres undefined),4.11% [at 172 µM] (inactive),–,–
COc1ccc(-c2nc3ccncc3[nH]2)cc1,–,20 µM (active),–
COCCN1C(=O)Cc2ccccc2C1C(=O)NCC1CCCCC1 (centres undefined),10% (inactive),–,–
CCN1C(=O)CCN(Cc2cnn(CC)c2C)CC12CCOCC2,-8.32% (inactive),–,–
O=C(Nc1ccccc1)N1CCN2C(=O)N(Cc3ccc(F)cc3)C[C@H]2C1,-21.7% [at 172 µM] (inactive),–,–
Cn1ncc2c(C(=O)NCc3ccc(F)cc3F)cc(-c3ccccc3C(F)(F)F)nc21,–,31.6 µM (active),–
CCOC(=O)c1ccc(NC(=O)CCn2ccn3nc4c(c3c2=O)CCCC4)cc1,-21.7% (inactive),–,–
COc1ccc(C2Cn3cnc(C(=O)N4CCC(C(=O)NCc5cccc(F)c5)CC4)c3CO2)cc1 (centres undefined),17.2% (inactive),–,–
O=C(NCc1c[nH]c2ncccc12)c1ccccc1F,-18.3% [at 172 µM] (inactive),–,–
Cc1ccc([S+](=O)([O-])N2CCN(C(=O)c3nc4cccnc4n(C4CCCC4)c3=O)CC2)cc1,–,39.8 µM (active),–
C=CCNC(=O)N[C@H]1CO[C@H]2[C@@H]1OC[C@H]2OC(=O)Nc1cccc(C(C)=O)c1,-23.8% [at 172 µM] (inactive),–,–
COC[C@H]1NC(=O)CC[C@H]1C(=O)NCc1cccc(C(F)(F)F)c1,2.55% (inactive),–,–
O=C(Nc1ccccc1F)N1CCc2nnc(C3CC3)n2CC1,–,inactive,–
Cc1ccc(S(=O)(=O)Cc2noc([C@@H]3C[C@@H](O)CN3Cc3cccs3)n2)cc1,-16.9% [at 172 µM] (inactive),–,–
COCCn1ccc2c(NC(=O)Cn3nc4c(cc3=O)CCCC4)cccc21,-23.3% (inactive),–,–
O=C(NCc1cccc(C(F)(F)F)c1)c1nn(CCOc2ccccc2)c2c1CNCC2,–,28.2 µM (active),–
CCOc1nccnc1NC1CCN(C(=O)c2cccnc2)CC1,6.7% (inactive),–,–
O=C(c1ccoc1)N1CCCN(C(=O)C2COc3ccccc3C2)CC1 (centres undefined),-24.8% (inactive),–,–
COC(=O)C[C@H]1CN(C(=O)OC(C)(C)C)CCN1,–,–,inactive [at 172 µM]
O=C(NC1CCCN(c2nc3ncccc3o2)C1)c1ccc(F)cc1 (centres undefined),-15.2% [at 172 µM] (inactive),–,–
CS(=O)(=O)N1C[C@H]2CCN(C(=O)c3ccncc3F)C[C@H]21,–,–,inactive
CN(C)CC(O)COc1ccc(CN(C)C2CCSCC2)cc1 (centres undefined),2.5% (inactive),–,–

Structure (SMILES),"activity change, negative = cytotoxicity",Potency,outcome
CN1CCCN(C(=O)c2cc(F)ccc2F)c2ccccc21,-29.6% (inactive),–,–
COCCC(=O)NCC1Cn2cccc2C(=O)N1Cc1ccccc1 (centres undefined),-20.1% (inactive),–,–
O=C(NCc1cnn(Cc2ccccc2)c1)c1ccc2oc(-c3cccc(F)c3)nc2c1,–,7.08 µM (active),–
O=C(NCc1ccc2c(c1)OCO2)C1CCCN(Cc2cccc(-c3cccs3)c2)C1 (centres undefined),–,28.2 µM (active),–
COc1ccccc1Nc1ncc2c(n1)CN(C(=O)COc1ccccc1)CCN2,-45.3% [at 172 µM] (inactive),–,–
Cn1cccc1C(=O)N1CC[C@@H]2NC(=O)[C@H]3C[C@H](NC(=O)C4CC4)CN3C(=O)[C@H]21,–,–,inactive [at 172 µM]
COCc1nnc2n1CCC(NC(=O)CCc1c(C)nn(C)c1C)CC2 (centres undefined),-4.91% (inactive),–,–
COc1ccc(CN2CCCC(c3[nH]ccc3C(N)=O)C2)cc1Cn1ccnc1 (centres undefined),2.51% (inactive),–,–
O=C(Cc1cccn1-c1ccccc1)N1CCOCC1,8.81% (inactive),–,–
COCCN1CCOC[C@H]2CCN(C(=O)c3sc(C)nc3C)C[C@H]21,8.08% (inactive),–,–
Oc1ccccc1CN1CCOC[C@H]1c1ncc(-c2ccc(C(F)(F)F)cc2)[nH]1,–,70.8 µM (active),–
C=CCNC(=O)c1cn2c(n1)CN(C(=O)c1ccccc1F)CC2,2.59% (inactive),–,–
Cc1nn(-c2ccc(C(C)C)cc2)c(C)c1[C@@H]1C=C[C@@H](NC(=O)Nc2ccccc2)C1,–,39.8 µM (active),–
Cc1nn(-c2cccc(Br)c2)c(C)c1[C@@H]1C=C[C@@H](NS(=O)(=O)c2ccccc2)C1,–,44.7 µM (active),–
O=C(Cc1cccc(F)c1)Nc1cnc(-c2cccnc2)nc1,-0.423% (inactive),–,–
CCc1ccc(CNC(=O)C2c3ccccc3CC(=O)N2C(C)C)cc1 (centres undefined),-27.9% (inactive),–,–
O=C(NCCc1cnccn1)c1coc(COc2cccc(C(F)(F)F)c2)n1,-2.53% (inactive),–,–
COCCOCC(=O)N1CCCC(c2nc(-c3cccnc3)no2)CCNC(=O)CC1 (centres undefined),-1.25% (inactive),–,–
F[C@@H]1CN(C2CCC2)C[C@@H]1OCc1nc2ncccc2[nH]1,-5.83% [at 230 µM] (inactive),–,–
O=c1[nH]c(-c2ccncc2)nc2c1CCN(S(=O)(=O)N1CCCC1)C2,-1.44% (inactive),–,–
CC1=C[C@@H](CNC2CC2)[C@H](C(C)C)C[C@H]1Cc1nnc(-c2ccc(C)cc2)o1,–,50.1 µM (active),–
Cc1ccc(NC(=O)CC2CCCN(c3cn[nH]c(=O)c3)C2)cc1F (centres undefined),-5.38% (inactive),–,–
O=C(Cn1nc(-c2ccco2)ccc1=O)NC1CCCc2c1[nH]c1c(Cl)cccc21 (centres undefined),1.59% (inactive),–,–
COc1ccccc1-c1nnc2ccc(C(=O)NC3CC3)cn12,-6.24% [at 172 µM] (inactive),–,–
COc1cc(C(=O)N2CCCN(S(C)(=O)=O)c3ccccc32)cc(OC)c1OC,–,–,inactive

Structure (SMILES),"activity change, negative = cytotoxicity",Potency,outcome
CN(CCc1ccccn1)[C@@H]1[C@H](O)[C@H](CO)O[C@@H]1CNS(=O)(=O)c1cccs1,3.52% (inactive),–,–
O=C(CN1CCCC1=O)NC1CCCc2nc(-c3ccccc3)ncc21 (centres undefined),7.55% (inactive),–,–
CCNC(=O)O[C@@H]1CO[C@H]2[C@@H]1OC[C@@H]2NC(=O)c1cccc(C(=O)OC)c1,-4.88% [at 172 µM] (inactive),–,–
COc1ccc(C(=O)N[C@@H]2CCC[C@@H]2C(=O)NCc2cccc(OC)c2)cc1,-0.388% (inactive),–,–
COc1cccc(CN2CCN(c3ncccc3Cl)CC2CCO)c1 (centres undefined),-18.9% (inactive),–,–
CC(C)N1Cc2cc(C(=O)Nc3cccc4c3CCCC4)sc2C1,–,28.2 µM (active),–
COc1ccc(Cn2c(CN(C)S(C)(=O)=O)n[nH]c2=O)cc1,1.29% (inactive),–,–
Cc1cc2occ(CC(=O)N3CC[C@](C)(O)[C@@H](O)C3)c2cc1Cl,-2.57% (inactive),–,–
Cc1ccc(NC(=O)[C@@H]2CNC[C@H](C(=O)NCc3ccccn3)C2)cn1,–,–,inactive
CC1=C[C@@H](CNC(C)C)[C@H](C(C)C)C[C@H]1Cc1nnc(-c2ccc(C)cc2)o1,–,70.8 µM (active),–
CN(C)C1(CC2CC2)CCN(C(=O)c2ccsc2)CC1,1.08% (inactive),–,–
COc1ccc(-c2noc(CN3CCCC(C(=O)c4cccnc4)C3)n2)c(OC)c1OC (centres undefined),-24.8% (inactive),–,–
Cc1cccc(CNC(=O)C2Cn3cccc3C(=O)N2CC(C)C)c1 (centres undefined),-18.7% (inactive),–,–
CN1CCN(C2CCOC3(CCN(S(=O)(=O)c4cn(C)cn4)CC3)C2)CC1 (centres undefined),6.96% (inactive),–,–
CC(C)CNC(=O)C1Cn2cccc2C(=O)N1CC(C)C (centres undefined),–,–,inactive
COc1ccccc1-c1cnc(NC(=O)c2ccc(Cl)cc2)c2c1CCO2,–,63.1 µM (active),–
O=C(COc1ccc(F)cc1)N1CCC2(CC1)NCCc1c2[nH]c2ccccc12,–,44.7 µM (active),–
COc1ccccc1-n1c(=O)c(C(=O)N2CCN([S+](=O)([O-])c3cccs3)CC2)nc2cccnc21,0.116% (inactive),–,–
COc1ccc(C2(C(=O)NCc3cccc(C(F)(F)F)c3)CCOCC2)cc1,-18.9% (inactive),–,–
O=C1CCN(C(=O)C2COc3ccccc3O2)CCOCCN1 (centres undefined),-13.6% (inactive),–,–
CSCC(=O)N1CCc2[nH]nc(-c3ccc4c(c3)OCO4)c2C1,-4.07% (inactive),–,–
COc1cc(OC)c(NC(=O)N2CCCC2c2nncn2C2CCCC2)cc1Cl (centres undefined),-4.17% (inactive),–,–
O=C(C1CCCC1)N1Cc2ccccc2CC2(CCCCN2CC2CCNCC2)C1 (centres undefined),–,25.1 µM (active),–
CNc1nc(C(=O)NCc2ccc3[nH]c(-c4ccc(F)cc4)c(C)c3c2)cs1,–,39.8 µM (active),–
CCN1c2cc(C(=O)Nc3ccc(F)c(Cl)c3)ccc2C(=O)N2CCCCC21 (centres undefined),–,39.8 µM (active),–

Structure (SMILES),"activity change, negative = cytotoxicity",Potency,outcome
COc1ccccc1-c1[nH]nc2ncc(C(=O)N3CCN(Cc4ccccc4)CC3)nc12,–,100 µM (active),–
CNC(=O)[C@@H]1CN(Cc2cccc(OC)c2)C[C@H]1CO,-2.57% (inactive),–,–
Cc1ccc(NC(=O)c2cc(C(C)(C)C)nc3c2cnn3C)cc1,–,79.4 µM (active),–
CC(=O)NCc1nnc2n1C(C(=O)N1CCN(C)CC1)CC2 (centres undefined),-19% [at 172 µM] (inactive),–,–
COc1cccc(N2CCN(C(=O)C3(c4ccc(NC(C)=O)cc4)CCC3)CC2)c1,-13.8% (inactive),–,–
COC1CCOC2(CCN(C(=O)c3cnccn3)CC2)C1 (centres undefined),-8.41% (inactive),–,–
C[C@@H](NC(=O)C1=C[C@@H](NC(=O)CC2(CC(=O)O)CCCC2)[C@@H](O)[C@H](O)C1)C(N)=O,–,–,inactive [at 172 µM]
COc1cc(C)c(CN2CCN3C(=O)CNC(=O)C3C2)cc1C(C)C (centres undefined),-23.9% (inactive),–,–
COc1ccc(NC(=O)O[C@@H]2CO[C@H]3[C@@H]2OC[C@@H]3NC(=O)NC2CCCCC2)cc1,-27.6% [at 172 µM] (inactive),–,–
COc1ccc(-c2cc(N3CCCC(NC(=O)c4cc(F)ccc4Cl)C3)n[nH]2)cc1 (centres undefined),–,28.2 µM (active),–
O=C(CCc1cc(Cl)no1)NCCc1noc(C2CC2)n1,-22.8% (inactive),–,–
CN(Cc1ccc(OC(F)(F)F)cc1)C(=O)C1(C)CCOCC1,-28% (inactive),–,–
O=C(NCc1cccc(F)c1)C1CN(c2ccccc2)C(=O)N1 (centres undefined),4.55% [at 172 µM] (inactive),–,–
CNC(=O)[C@@H]1CN(C(=O)Cn2c(=O)oc3ccccc32)C[C@H]1c1n[nH]c(C)n1,3.76% (inactive),–,–
OCc1ccc(-c2cc(-c3cccnc3)c3cncn3c2)cc1,-4.7% [at 172 µM] (inactive),–,–
CNC(=O)N1CCC(C2CCN(C(=O)C3CC=CC3)C2)CC1 (centres undefined),-10.2% (inactive),–,–
CNC(=O)c1cc(C2CC2)nc2onc(C3CCN(C(=O)Nc4ccccc4)C3)c12 (centres undefined),-12.7% (inactive),–,–
COC(=O)c1nc(NC(=O)Cn2nc3c(cc2=O)CCCCC3)sc1C,-20.3% (inactive),–,–
CC(C)CN1CCN(C2CCOC3(CCN(S(=O)(=O)c4cccs4)CC3)C2)CC1 (centres undefined),-11.3% (inactive),–,–
COc1ccc(-n2nc(C3CCN(C(=O)c4ccc(Cl)nc4)CC3)[nH]c2=O)cc1,1.41% (inactive),–,–
Cc1ccc(OCCC2CCN(C(=O)CCN3C(=O)NC(C)(C)C3=O)C2)cc1 (centres undefined),-19.8% (inactive),–,–
CN1C(=O)c2cccn2CC1C(=O)Nc1ccc(F)cc1F (centres undefined),3.42% (inactive),–,–
CCCN(CC1CCOC1)C(=O)Nc1cc(C)ccc1OC (centres undefined),4.73% (inactive),–,–
CCOCC(=O)N1CC(c2nc(CCOc3cccc(C)c3)no2)C1,-25.3% (inactive),–,–
